# Assay outcomes deposited in PubChem by National Center for Advancing Translational Sciences (NCATS).
# PLK1 PBD inh = PLK1 (human) polo-box domain binding inhibition; Potency, µM, for the others: max response, negative = inhibition, hits mostly inhibitors; actives 2.8% (n = 360,000); P53350; Plk1 PBD binding of FITC phosphopeptide, fluorescence polarization; further: series mostly up to about 57 µM; nearly all actives have a fitted effect of over 65% in size
# RORgamma inh = blocks mouse ROR gamma transcriptional activity | P51450 | Potency, µM (titrated, usually from 53.6 µM), for inactives: top-dose activity change, negative = inhibition, hits mostly inhibitors | actives 5.4% (n = 310,000) | Drosophila S2 Gal4-RORgamma UAS-luciferase reporter, 20 h; further: nearly all actives have a fitted effect of over 60% in size
# Target sequence (P51450 whole entry, looked up, the tested form may be a part): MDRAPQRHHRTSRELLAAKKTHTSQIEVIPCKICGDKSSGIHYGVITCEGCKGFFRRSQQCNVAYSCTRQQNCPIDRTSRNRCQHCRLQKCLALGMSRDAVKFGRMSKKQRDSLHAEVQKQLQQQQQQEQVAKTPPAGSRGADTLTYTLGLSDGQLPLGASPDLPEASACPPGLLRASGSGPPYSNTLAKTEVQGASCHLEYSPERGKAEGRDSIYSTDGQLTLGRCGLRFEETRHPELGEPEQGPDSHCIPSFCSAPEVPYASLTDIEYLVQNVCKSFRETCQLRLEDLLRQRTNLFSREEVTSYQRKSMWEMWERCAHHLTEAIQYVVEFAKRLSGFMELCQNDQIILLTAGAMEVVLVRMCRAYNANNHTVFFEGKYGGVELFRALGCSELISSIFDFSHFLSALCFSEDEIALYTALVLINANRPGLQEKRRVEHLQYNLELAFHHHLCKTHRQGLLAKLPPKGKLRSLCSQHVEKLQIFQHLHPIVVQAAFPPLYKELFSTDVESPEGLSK
#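 Luminescence from a UAS-regulated Photinus luciferase reporter in stably transfected Drosophila Schneider cells is measured; decreased signal marks ROR gamma inhibition. Fusion expression is induced by 700 uM copper sulfate for 20 hr.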
# ALDH1A1 inh = ALDH1A1 (human) enzyme inhibition; actives 7.3% (n = 220,000); Potency, µM (top dose mostly 75.3 µM), inactives show at the top dose activity, negative = inhibition, hits mostly inhibitors; P00352; Purified ALDH1A1, NADH fluorescence, propionaldehyde substrate; active means well fitted inhibition curve with a large enough effect, not every such curve was filed as active; inconclusive means small, poorly fitted or top-dose-only effect, or another doubt; inactive means no such curve, though single readings can be large or run the other way;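 further: plate controls were no enzyme wells and a reference inhibitor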
# Sfp inh = Sfp phosphopantetheinyl transferase inhibition. Biochemical Sfp PPTase activity, qHTS. Potency, µM, for inactives: largest response in the series, negative = inhibition, actives largely listed as inhibitors. actives 3.5% (n = 310,000). AID 1490. Q9F4F7;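 further: the enzyme is Sfp with the accession as filed and its product quenches rhodamine fluorescence; 0% = enzyme reaction without inhibitor and -100% = no enzyme wells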
#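 Step 1, compound plus 15 nM Sfp-PPTase, 15 min, room temperature. Step 2, add rhodamine-CoA (5 uM) and BHQ-2-YbbR (12.5 uM). Step 3, read 525/598 nm fluorescence at 0 and 30 min.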
# Gal4-VP16 FLuc = Gal4-VP16 reporter inhibition counter-screen; Drosophila S2 Gal4-VP16 UAS-luciferase, luminescence, 20 h; Potency, µM (titrated, usually from 53.6 µM), for inactives: at the top dose activity, negative = inhibition, hits mostly inhibitors; actives 3.5% (n = 310,000);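 further: Gal4-VP16 expression switched on by copper sulfate through the metallothionein promoter; nearly all actives have a fitted effect of over 50% in size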
# Numbers without * were called inactive; ? = inconclusive; . = not tested or not shown; ! = not active in a repeat; [ ] = remark or other dose. Hits are enriched below; roughly 12% of the tested compounds scored in any of these assays. Unless noted, the call rests on the fitted dose curve; in most records, active means well fitted curve in the direction sought with a large enough effect; inconclusive means small, poorly fitted or top-dose-only effect, or another doubt; inactive means no such curve, though single readings can be large; an effect the other way counts as inactive or inconclusive. Unless noted, on the % scale 0 is the no-effect control and ±100 the full control effect; potency means the concentration at half of the fitted maximal effect.
SMILES,PLK1 PBD inh,RORgamma inh,ALDH1A1 inh,Sfp inh,Gal4-VP16 FLuc
Cc1ccc(C)c(OCc2cc(C(=O)N3CCc4sccc4C3)no2)c1,-2%,2µM*,.,?,?
COc1ccc(CN2C=C3C(=O)C(C)(OC(=O)CCc4ccccc4)C(=O)C=C3C=C2c2ccc(C#N)cc2)cc1 (stereo not given),-22%,-4%,3.5µM*,8%,3%
Cc1cccc(N2CCN(C(=O)COc3noc4nc(C)cc(C)c34)CC2C)c1 (stereo not given),-6%,.,.,.,.
C=C(C)C1CCC(C)C(OC(C)=O)C1 (stereo not given),.,-2%,.,5%,1%
CC1CCCCN1S(=O)(=O)c1ccc(C(=O)Nc2nnc(-c3ccco3)o2)cc1 (stereo not given),-7%,0.71µM*,.,12%,0.63µM*
O=C(CSc1ccccc1)Nc1ccc(S(=O)(=O)Nc2ncccn2)cc1,?,13µM*,11%,4%,5%
COc1ccc(/C=N/NC(=O)c2ccccc2O)cc1Cn1cc(Cl)cn1,?,6.3µM*,-4%,1%,14µM*
CCOc1ccc(C(=O)NC(=S)NCc2cccnc2)cc1[N+](=O)[O-],0%,-19%,?,-3%,-4%
COCCn1c(=O)[nH]c2cc(C(=O)Nc3cccc(C(C)=O)c3)ccc2c1=O,-21%,-25%,.,30%,-1%
COc1cccc(-c2nnc(SCC(=O)NCc3ccc4c(c3)OCO4)n2Cc2ccco2)c1,-13%,3%,?,40µM*,-2%
C=CCn1c(=O)/c(=C2/Sc3ccccc3N2CC)s/c1=C1/C(=O)NN=C1C,.,5%,20µM*,?,-5%
COCCn1c(SCC(=O)Nc2cc(C)on2)nnc1-c1ccccc1,-11%,-20%,.,11%,-2%
CC1=CC(=O)Nc2ncccc2O1,-7%,.,.,.,.
O=c1c2ccccc2nc(-c2ccc([N+](=O)[O-])cc2)n1O,-18%,4%,-14%,-20%,4µM*
CC(C)(C)N1CC(c2nc3ccccc3n2Cc2ccc(Cl)cc2)CC1=O (stereo not given),-5%,-15%,-11%,6%,-4%
c1ccc2c(c1)CCC[C@@H]2C1=NCCN1,.,22%[16.9 µM],19%[20.9 µM],28%,-1%[17 µM]
c1ccn2c(c1)nc1c2nc2ccccn21,-2%,3%,?,-6%,-14%
Cc1sc2nc3ccc(NCc4ccco4)nn3c(=O)c2c1C,-19%,9%,?,32µM*,-2%
CCOC(=O)c1ccc(NS(=O)(=O)c2ccc3[nH]c(=O)[nH]c3c2)cc1,12µM*,19%,16µM*,22µM*,1%
O=c1ccc(-c2ccc(S(=O)(=O)NCc3cccc(Br)c3)s2)n[nH]1,-11%,-9%,.,13%,2%
O=c1oc2ccccc2c(NCc2cccc(F)c2)c1[N+](=O)[O-],-6%,?,25µM*,-2%,6%
COc1ccc(N2C(=O)CC(NNc3ncc(Cl)cc3Cl)C2=O)cc1 (stereo not given),-7%,?,?,50µM*,-6%
CCc1ccc(OCC(O)CN2CCC(CN3C(=O)c4cccc5cccc(c45)C3=O)CC2)cc1 (stereo not given),3%,-21%,?,50µM*,-14%
COc1ccc(NC(=O)C2c3ccccc3OCC(=O)N2Cc2cccnc2)cc1 (stereo not given),2%,.,.,.,.
O=C(CO)[C@@H](O)C(O)[C@@H](O)CO (stereo not given in full),.,-8%,.,0%,-6%
SMILES,PLK1 PBD inh,RORgamma inh,ALDH1A1 inh,Sfp inh,Gal4-VP16 FLuc
Cc1cccc(CS(=O)(=O)Cc2ccc(C(=O)NCCc3ccccc3)o2)c1,27µM*,-6%,.,14%,-1%
CC(C)(C)OC(=O)N1CCC[C@H]1C(=O)Nc1ccc(C#N)cc1,-9%,-1%,.,11%,1%
CCCn1c(C)nc2c(N3CCC(N4CCN(C)CC4)CC3)nc(C)nc21,.,0%,5%,19%,-3%
CC(C)Cn1c(=S)[nH]c2ccccc2c1=O,-10%,1.1µM*,?,-22%,4.5µM*
O=C(Nc1ccc2c(c1)OCO2)c1ccc(Br)o1,-2%,-1%,-6%,-9%,17%
CC1CCc2cc(F)ccc2N1C(=O)CCl (stereo not given),-18%,?,0.14µM*,-3%,6%
CCC[C@H]1CN(Cc2cccnc2)C(=O)[C@@H]1CC(=O)Nc1ccc(Br)cc1,0%,.,.,.,.
C=CC[n+]1c(-c2ccc(OC)cc2)csc1NNC(=O)Nc1ccccc1,-2%,?,?,50µM*,-19%
CCCCC1=CC2=C(c3ccco3)C(=O)C(C)(OC(=O)c3ccc(OC)cc3)C(=O)C2=CN1Cc1ccc(OC)cc1 (stereo not given),.,-6%,-12%[13.5 µM],71µM*!,?
CN(C)c1ccc(N=c2sc3ccccc3n2C)cc1,-11%,28%,2µM*,13%,-3%
CCCC/C=C/[C@H](C)[C@@](C)(COC(=O)c1ccc(Br)cc1)Cc1ccccc1,.,36%,.,-3%,4%
c1ccc(-c2csc(Nc3ccc4c(c3)OCO4)n2)cc1,-8%,.,.,.,.
O=C1c2cccc3cccc(c23)C(=O)N1CC1CCN(CC(O)COc2ccc3ccccc3c2)CC1 (stereo not given),-9%,27%,?,8%,-9%
Cn1nnnc1SCC(=O)Nc1ccc2c(c1)OCO2,3%,8%,-2%,14%,-20%
COc1ccccc1C1=Nn2c(nnc2-c2ccccc2O)SC1,.,?,.,-14%,-1%
O=C(O)c1cccc(NC(=S)N/N=C/c2ccccc2OCc2ccc(Br)cc2)c1,24µM*,13µM*,?,-16%,-6%
O=S1(=O)CC(O)C(O)CS1 (stereo not given),11µM*,.,.,.,.
CSC(=NC#N)N1CCN(c2ccccn2)CC1,-18%,27%,18µM*,10%,2%[10 µM]
O=C(CC1C(=O)NCCN1CC1CCCCC1)NCc1cc(F)ccc1F (stereo not given),3.8µM*,?,?,-3%,-10%
COc1ccc(CCNC(=O)Nc2ccc3nc([C@@H]4O[C@H](CO)[C@@H](O)[C@H](O)[C@H]4O)[nH]c3c2)cc1Br,-8%,.,.,.,.
CCOC(=O)c1sc(=S)n(C)c1NC(=O)c1ccccc1,7.5µM*,-1%,3.5µM*,14µM*,-10%
CCOC(=O)c1c(C)[nH]c(C(=O)CSc2nnc(C3CC3)n2N)c1C,24µM*,19%,-8%,-4%,5%
COc1cccc(-c2cncnc2NCc2cccs2)c1,.,10%,?,4%,5%
